These results are taken from the OligoGym collection.

Assay in all cases: pooled miR-30 sensor sort-seq; sequence = guide strand
Common to all, as to conditions: shRNA

The target in test [1] is PPIL1.
The target of test [2] is PPIA.
Test [3] has as its target PPIF.
The target of test [4] is PPM1D.
Test [5] deals with PQLC1.
Test [6] deals with PRKAR1B.
Test [7] deals with PRPS2.
Test [8] deals with PRSS27.
Test [9] addresses PSKH2.
Test [10] concerns the target PTBP2.
Test [11] has as its target PYROXD1.
The target of test [12] is RAB11A.
The target of test [13] is QSOX1.
Further: reference of the scale not given here.

On to TAGATGCACCACCTCGACCTGT, for which, in test [1], the sensor-assay potency score (higher = more potent) is -1.02.
Take TATTTCATAATCATAAACTTAA: in [2], the sensor-assay potency score (higher = more potent) is -0.804.
On to TAGGAAGACAATATTAAACAGG, for which the sensor-assay potency score (higher = more potent) in test [3] was -0.559.
Turning to TATTTTCTTCACGACGTCCATG, the sensor-assay potency score (higher = more potent) in test [3] is -0.975.
Turning to TGTAGTAACCTCGACGAGCCAA, in test [1], the sensor-assay potency score (higher = more potent) is -0.207.
Still for that read-out and setting: the same measure for TAGCATTACATGTCATTCTATG: -0.73.
TTCAGCTCCAGCACCACGCGGC: the sensor-assay potency score (higher = more potent) in [3] is -0.501.
In the case of TGACCGAACACAACATGCTTGC, in [3], the sensor-assay potency score (higher = more potent) was -0.464.
On the same count and under the same terms, the same measure for TGTGATGACAATCTTCTTGGAT: 0.322.
As for TTTCTTTAAACATTTAGCCCTA, the sensor-assay potency score (higher = more potent) in test [4] was -0.501.
Still for that read-out and setting: the same measure for TAACAGAGTTCTTTCGCTGTGA: 0.0976.
Take ATGAGCACCATCTTGATGCTCA: the sensor-assay potency score (higher = more potent) in test [5] is -0.811.
As for TTCCTCTTGAGGATCTCAGAGC, the sensor-assay potency score (higher = more potent) in test [6] was -0.844.
In the case of TTGTCGTTAATTTCCCCGCAGC, the sensor-assay potency score (higher = more potent) in test [7] is -0.905.
Still for that read-out and setting: the same measure for TTCATTTTGTCCTCTTGCGGAA: -0.733.
On to TTTGCTGTAGAGCAGGTTGCAC, for which the sensor-assay potency score (higher = more potent) in [8] was -0.973.
As for ATACATAGCGTGTGGTCCCGGC, in [8], the sensor-assay potency score (higher = more potent) was -0.586.
Consider TTGGTTTTGACCTTCGTGCTTG, for which the sensor-assay potency score (higher = more potent) in test [9] was determined as 0.0948.
The same measure, in the same setting: the same measure for TTTGTCTATAAAGTCCTTCGCC: -0.325.
TAGTTCGTCAGATCCTCTCTTC came in with a sensor-assay potency score (higher = more potent) in [10] of 0.267.
On to TTTAGCTTTAGTAAGCTGTTTC, for which the sensor-assay potency score (higher = more potent) in [11] was -0.591.
On the same count and under the same terms, in the case of TTAATTCATGATCTGAACCTAA it was -0.379.
For TTCATCTGTAGGAACTGCCCTG, the sensor-assay potency score (higher = more potent) in test [12] worked out at 0.239.
Turning to TACATTTGTAGAGTCTAGGGCC, the sensor-assay potency score (higher = more potent) in [12] is 0.146.
Sequence TAGATTTGCTTCTAGCTTCCTT showed a sensor-assay potency score (higher = more potent) in test [11] of 0.523.
Consider TATTTCTCGCAAAGAATCCATC, for which the sensor-assay potency score (higher = more potent) in [13] was -1.27.
On to TTATTTCTCGCAAAGAATCCAT, for which the sensor-assay potency score (higher = more potent) in test [13] is -0.0879.
TTATCTGCTTTAGATTTGCTTC: the sensor-assay potency score (higher = more potent) in [11] was -0.93.
As for TTAAAGTAAAATACAACCGATT, the sensor-assay potency score (higher = more potent) in [11] is -0.766.
In the case of TTGTGGCTAGACCAGAGCCAGA, the sensor-assay potency score (higher = more potent) in [13] is -1.92.
